Hits are enriched below; roughly 2.2% of the tested compounds scored in any of these assays.
LMP1 NFkB inh = EBV LMP1-driven NF-kappaB luciferase reporter inhibitors, primary screen, cell-based, luminescence, single point | AID 504558, 2011 | inhibition, % at 12.5 µM | LMP1-induced NF-kappaB luciferase reporter cells | 0.69% of 350,000 active; in the data active = inhibition above about 41%; inconclusive = no clear call, values can overlap the other calls;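 also: 0% = neutral control wells and 100% = reference inhibitor control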
PAX8 reporter = inhibitors of PAX8-driven TPO luciferase reporter, primary screen, RMG-I cells, single concentration. AID 652154, 2013. inhibition, % at 12.6 µM. SteadyGlo, 24 h. 1.2% of 360,000 active;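 active = mean replicate inhibition at least 60% with every replicate also reaching 60%; inconclusive = only one of the two criteria is met; inactive = mean below 60% and not all replicates reaching 60%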;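 also: luciferase light reporting Pax8 driven TPO promoter activity; plate controls were median of neutral control wells for no effect and mitoxantrone controls for full effect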
Shn3 inh set2 = reduction of Shn3 3'UTR firefly luciferase signal, primary screen, Schnurri-3 inhibitor project, cell-based, Clone20 osteoblasts, set 2; inhibition, % at 12.5 µM; 0.52% of 360,000 active; AID 588674, 2011; Clone20 osteoblast Shn3 3'UTR firefly luciferase, 24 h;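 active = mean inhibition of at least 75% with every replicate also reaching 75%; inconclusive = mean inhibition at least 75% but some replicate below; inactive = mean inhibition below 75%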;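 also: 0% = median of neutral control wells and 100% = pilot-screen positive control compound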
LGR2 inh = inhibitors of bursicon-induced LGR2 CRE-luciferase signal, primary screen, cell-based, HEK293, CRE-luciferase reporter, bursicon stimulation | bursicon-stimulated, 4 h | inhibition, % at 9.99 µM | 0.35% of 380,000 active;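 active = drop in luminescence signal, shown as inhibition above about 50% in the replicate tests, limit read from the data, passing the limit was not always enough; inconclusive = probably only some replicates passing the limit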;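 also: agonist challenge used bursicon conditioned medium at about half maximal strength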
EWS-Fli inh = EWS/Fli-driven NR0B1 reporter inhibitors, primary screen, A673 cells, NR0B1 luciferase, luminescence, MLPCN library; 0.67% of 350,000 active; viability-normalised; inhibition, % at 12.6 µM; AID 651661, 2012;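 active = mean inhibition of at least 50% after viability correction, with every replicate also passing that limit; inconclusive = mean reaches 50% but only one of two replicates passes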;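 also: firefly luciferase signal divided by Alamar Blue viability fluorescence both relative to DMSO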
MITF TRPM1 inh = inhibitors of MITF-dependent TRPM1 promoter reporter, primary screen, cell-based, SK-MEL-5, single point, luciferase; 0.83% of 330,000 active; SK-MEL-5 TRPM1 promoter luciferase, 24 h; inhibition, % at 12.5 µM;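 active = mean inhibition across replicates of 60% or more, whatever share of single replicates reaches that level; inconclusive = some that reach 60%, reason not given; inactive = mean inhibition across replicates below 60%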
Starred values were filed as active, the others as inactive; ? = inconclusive; nt = no result shown; ! = not active in a repeat.

SMILES | LMP1 NFkB inh | PAX8 reporter | Shn3 inh set2 | LGR2 inh | EWS-Fli inh | MITF TRPM1 inh
Oc1c(N=NC(=S)Nc2ccccc2F)c2ccccc2n1Cc1ccccc1F | 48* | 13 | 31 | 31 | 34 | 18
C[C@H]1CN([C@@H](C)CO)C(=O)Cc2cc(NC(=O)NC3CCCCC3)ccc2O[C@@H]1CN(C)C(=O)Nc1ccc(C(F)(F)F)cc1 | nt | -15 | nt | -4 | -1 | nt
C[C@@H]1CN([C@H](C)CO)S(=O)(=O)c2ccc(/C=C/c3ccccc3)cc2O[C@H]1CN(C)C(=O)NC1CCCCC1 | nt | 21 | nt | 37 | 4 | nt
O=C(C=P(c1ccccc1)(c1ccccc1)c1ccccc1)c1ccccc1-c1ccccc1C(=O)C=P(c1ccccc1)(c1ccccc1)c1ccccc1 | 38 | 114* | 73 | 25 | 50 | 82*
Cc1ccccc1Nc1cc2ccccc2c(=O)[nH]1 | 6 | nt | 16 | nt | nt | 69*
Cc1noc(C)c1S(=O)(=O)N(C)C[C@@H]1OCCCC[C@H](C)Oc2ccc(NC(=O)c3ccccc3)cc2C(=O)N([C@H](C)CO)C[C@H]1C | nt | 0 | nt | 3 | 6 | nt
CCCC(=O)Nc1ccc2c(c1)C(=O)N(C)[C@H]1CC[C@@H](CC(=O)NCC3CCCCC3)O[C@H]1CO2 | nt | 6 | nt | -2 | 11 | nt
O=C(C1CCC1)N1CCCCN2[C@@H](CO)[C@@H](c3ccc(-c4cccc(F)c4)cc3)[C@@H]2C1 | nt | 2 | nt | nt | -2 | nt
O=C(NCCc1c[nH]c2ccccc12)c1ccc([N+](=O)[O-])o1 | -16 | 72* | -6 | 13 | 14 | nt
CNC[C@@H](CC1CCCCC1)NC[C@H](CC(C)C)NCCc1cccc(C(F)(F)F)c1 | -8 | 113* | 6 | 103* | 49 | 100*
C[C@@H]1CN([C@@H](C)CO)C(=O)c2cc(-c3ccccc3)cnc2O[C@@H]1CN(C)C(=O)c1ccccn1 | nt | nt | nt | -10 | -14 | nt
O=C(C[C@H]1C[C@@H]2c3cc(NC(=O)C4CCOCC4)ccc3O[C@@H]2[C@@H](CO)O1)NCCc1ccccc1 | nt | 6 | nt | 5 | 7 | nt
CN(C)CCCN(C(=O)c1ccc(S(=O)(=O)N(C)C2CCCCC2)cc1)c1nc2ccc(F)cc2s1 | -1 | 4 | -1 | -16 | 16 | 30
CC(C)c1ccccc1NC(=O)COc1ccc(C(=O)NCCc2ccccc2)cc1 | 2 | 1 | 4 | -4 | nt | 2
COc1ccc(/C=C2\Cc3ccccc3C2=O)cc1OC | 2 | -7 | -16 | -21 | -137 | -5
CN1CCN(C(=O)C[C@H]2C[C@@H]3c4cc(NC(=O)Nc5ccc(F)cc5)ccc4O[C@@H]3[C@@H](CO)O2)CC1 | nt | nt | nt | -16 | -6 | nt
CC1CCCN(C(=O)Cc2cn(Cc3cccc(Cl)c3)c3ccccc23)C1 (stereo unspecified) | -6 | 64* | 12 | 19 | 21 | 15
C[C@@H]1CCCCO[C@H](CN(C)C)[C@@H](C)CN([C@@H](C)CO)C(=O)c2cc(NC(=O)Cc3ccccc3)ccc2O1 | nt | -17 | nt | 4 | 6 | nt
O=C(Oc1c(CN2CCOCC2)cc(Cl)c2cccnc12)c1ccccc1Br | 20 | 25 | nt | 12 | 21 | 70*
CC(C)C#Cc1ccc([C@@H]2[C@H](CO)N3CCCCN(CC4CC4)C[C@@H]23)cc1 | nt | 9 | nt | -5 | 6 | nt
CNC[C@@H]1Oc2ccc(NS(=O)(=O)c3ccc(C)cc3)cc2C(=O)N([C@@H](C)CO)C[C@H]1C | nt | -9 | nt | -2 | 1 | nt
O=C1CC(Sc2nnc(-c3ccccc3O)o2)C(=O)N1c1ccccc1 (stereo unspecified) | -3 | nt | 93* | 1 | 29 | 6
COc1cccc(N2CCN(C(=O)c3ccc(CS(=O)c4ccc(C)cc4)o3)CC2)c1 (stereo unspecified) | 12 | 66* | 31 | -6 | 49 | 6
O=C(Nc1cc(F)ccc1F)N[C@H]1CC[C@@H](CCn2cc(C3CCCC3)nn2)O[C@H]1CO | nt | 24 | nt | 1 | nt | nt
CCCc1c(C(=O)N/N=C(\C)c2ccccn2)nnn1-c1nonc1N | ? | 27 | 89* | 0 | 16 | nt
O=C(/C=C/c1ccccc1Cl)c1ccccc(=O)c1O | -35 | nt | 15 | 9 | nt | 6
CO[C@@H]1CN(C)C(=O)c2cc(NC(=O)C3CCC3)ccc2OC[C@@H](C)N(C(=O)Nc2ccc(C(F)(F)F)cc2)C[C@H]1C | nt | 21 | nt | -9 | 4 | nt

High-throughput results as filed in PubChem.
